Inconclusive results are not listed. Activity calls are given as the source filed them. How the source made its calls, unless noted: active means hit-call score of the fitted dose curve at least 0.9, where 1 is the maximum; inactive means score below 0.9.
Tests used:
[1] = target: Paired box protein Pax-6 (Homo sapiens) (UniProt P26367); experiment: ATG_Pax6_CIS: Attagene CIS-FACTORIAL HepG2 Assay for human Paired Box 6 (PAX6) (AID 2282956); settings: HepG2 CIS-FACTORIAL PAX6 reporter transcription, RNA readout; actives raise or lower the signal
Sequence of Paired box protein Pax-6 (Homo sapiens) (P26367 whole entry, looked up): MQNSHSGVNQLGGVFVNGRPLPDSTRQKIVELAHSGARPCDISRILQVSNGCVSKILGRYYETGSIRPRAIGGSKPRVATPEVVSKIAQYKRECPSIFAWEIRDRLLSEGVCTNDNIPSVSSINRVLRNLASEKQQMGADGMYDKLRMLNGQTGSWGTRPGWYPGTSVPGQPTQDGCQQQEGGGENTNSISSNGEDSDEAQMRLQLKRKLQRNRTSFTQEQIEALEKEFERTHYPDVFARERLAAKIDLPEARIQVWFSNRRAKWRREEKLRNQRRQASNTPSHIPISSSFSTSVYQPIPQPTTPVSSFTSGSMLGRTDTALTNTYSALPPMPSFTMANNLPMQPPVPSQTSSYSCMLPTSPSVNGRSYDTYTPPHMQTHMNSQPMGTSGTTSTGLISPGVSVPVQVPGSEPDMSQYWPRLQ
In short: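 Fluorescent RT-PCR products separated by capillary electrophoresis report PAX6-linked promoter mRNA in HepG2 cells 24 h post-dose. Curves fitted bidirectionally, DMSO as negative control.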

[2] = ATG_PXRE_CIS: Attagene CIS-FACTORIAL HepG2 Assay for human Pregnane X Receptor Element (PXRE) (AID 2282957); settings: HepG2 Attagene CIS-FACTORIAL PXRE reporter, mRNA; actives raise or lower the signal
In short: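 Bidirectional activity, baselined to DMSO, derived from reporter mRNA fluorescence (RT-PCR plus capillary electrophoresis) in HepG2 cells bearing cis-promoter reporter units, 24 h exposure.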

[3] = ATG_RORE_CIS: Attagene CIS-FACTORIAL HepG2 Assay for human RAR-related Orphan Receptor Element (RORE) (AID 2282959); settings: HepG2 Attagene cis-factorial RORE reporter, mRNA; actives raise or lower the signal
In short: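 Readout: fluorescent reporter mRNA by RT-PCR plus capillary electrophoresis, 24 h after dosing transfected HepG2 cells. Endogenous transcription factor activity on a cis promoter element is measured. Gain or loss of signal fitted against DMSO.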

[4] = ATG_Sox_CIS: Attagene CIS-FACTORIAL HepG2 Assay for human SRY-box transcription factor (SOX) (AID 2282960); settings: HepG2 Attagene cis-factorial SOX reporter, mRNA; actives raise or lower the signal
In short: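 Read-out: fluorescent RT-PCR products of SOX1-linked reporter transcripts resolved by capillary electrophoresis, fitted bidirectionally against DMSO. Transiently transfected HepG2 cells, 24 h after chemical exposure, endogenous transcription factor activity.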

[5] = ATG_SREBP_CIS: Attagene CIS-FACTORIAL HepG2 Assay for human Sterol Regulatory Element Binding (SREBP) (AID 2282962); settings: HepG2 Attagene cis-factorial SREBP reporter, mRNA; actives raise or lower the signal
In short: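 Endogenous factor activity is measured in HepG2 through multiplexed reporter units under cis-element control. Following a 24 h incubation, reporter transcripts are reverse-transcribed, PCR-amplified and sized by capillary electrophoresis; activity is fitted in both directions relative to DMSO.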

[6] = target: Signal transducer and activator of transcription 3 (Homo sapiens) (UniProt P40763); experiment: ATG_STAT3_CIS: Attagene CIS-FACTORIAL HepG2 Assay for human Signal Transducer and Activator of Transcription 3 (STAT3) (AID 2282963); settings: HepG2, Attagene cis-factorial STAT3 reporter transcription; actives raise or lower the signal
Sequence of Signal transducer and activator of transcription 3 (Homo sapiens) (P40763 whole entry, looked up, the tested form may be a part): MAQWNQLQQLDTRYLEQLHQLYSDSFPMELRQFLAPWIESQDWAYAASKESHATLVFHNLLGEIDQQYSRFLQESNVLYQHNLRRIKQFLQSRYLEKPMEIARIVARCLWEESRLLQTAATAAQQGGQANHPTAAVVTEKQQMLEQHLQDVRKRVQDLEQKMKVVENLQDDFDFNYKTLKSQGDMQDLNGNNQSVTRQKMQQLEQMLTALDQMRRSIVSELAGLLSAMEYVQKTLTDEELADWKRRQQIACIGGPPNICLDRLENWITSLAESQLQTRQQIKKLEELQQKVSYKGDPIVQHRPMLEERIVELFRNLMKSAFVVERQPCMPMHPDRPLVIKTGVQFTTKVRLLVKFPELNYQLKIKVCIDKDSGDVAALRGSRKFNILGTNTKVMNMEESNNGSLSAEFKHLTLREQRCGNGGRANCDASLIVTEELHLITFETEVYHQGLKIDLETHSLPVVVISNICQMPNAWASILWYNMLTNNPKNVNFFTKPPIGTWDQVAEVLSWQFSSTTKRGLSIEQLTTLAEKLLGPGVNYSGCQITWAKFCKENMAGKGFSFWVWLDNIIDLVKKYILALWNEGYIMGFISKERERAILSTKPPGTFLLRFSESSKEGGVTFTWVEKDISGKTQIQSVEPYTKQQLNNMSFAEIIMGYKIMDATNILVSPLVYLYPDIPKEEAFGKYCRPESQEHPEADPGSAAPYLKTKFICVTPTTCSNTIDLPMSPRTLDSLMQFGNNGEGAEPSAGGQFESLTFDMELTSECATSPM
In short: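 Fluorescence intensity of 6-FAM-labelled reporter fragments, separated by capillary electrophoresis after RT-PCR, gave the signal. Cells were HepG2 transfected with cis-element reporter units and treated 24 h; fitting was bidirectional relative to DMSO.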

[7] = ATG_TA_CIS: Attagene CIS-FACTORIAL HepG2 Assay for human TA Basal Promoter (AID 2282964); settings: HepG2 Attagene CIS-factorial TA basal promoter reporter; actives raise or lower the signal
In short: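 Read-out: fluorescent reporter-transcript fragments resolved by capillary electrophoresis after RT-PCR and HpaI digestion. Source: HepG2 cells carrying transiently transfected multi-reporter cis constructs, treated 24 h. Endpoint fitted bidirectionally relative to DMSO.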

[8] = ATG_TCF_b_cat_CIS: Attagene CIS-FACTORIAL HepG2 Assay for human T-Cell-Factor with beta-catenin (TCF/b-cat) (AID 2282965); settings: HepG2 TCF/beta-catenin cis-reporter transcription, actives raise or lower the signal
In short: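 HepG2 cells transiently transfected with cis-promoter-driven multiplexed reporter units; reporter mRNA measured 24 h after dosing by RT-PCR, FAM labelling, HpaI digestion and capillary electrophoresis. Bidirectional fitting relative to DMSO baseline.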

[9] = ATG_TAL_CIS: Attagene CIS-FACTORIAL HepG2 Assay for human TAL Basal Promoter (AID 2282966); settings: HepG2 Attagene cis-factorial TAL promoter reporter; actives raise or lower the signal;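 further: background control endpoint measuring basal TAL promoter reporter mRNA not a specific factor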
In short: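 Human hepatoma HepG2 cells, transfected with promoter-regulated reporter units, were treated 24 h. Reporter transcript levels, measured through RT-PCR and capillary electrophoresis, were fitted for gain or loss relative to DMSO.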

[10] = ATG_TGFb_CIS: Attagene CIS-FACTORIAL HepG2 Assay for human Transforming Growth Factor (TGF) (AID 2282967); settings: HepG2 Attagene CIS TGFb reporter, mRNA transcription; actives raise or lower the signal
In short: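 Transient MRTU transfection of HepG2 (FuGene 6). Dose 24 h. TriZol RNA, oligo(dT) RT, PCR, 6-FAM primer extension, HpaI cut, CE. Bidirectional fit, DMSO = baseline.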

[11] = ATG_VDRE_CIS: Attagene CIS-FACTORIAL HepG2 Assay for human Vitamin D Receptor Element (VDRE) (AID 2282968); settings: HepG2 VDRE cis-reporter transcription, actives raise or lower the signal
In short: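 Compounds were applied for 24 h to HepG2 cells transfected with promoter-regulated reporter units. Total RNA was reverse-transcribed, and reporter amplicons were fluorescently labelled and sized by capillary electrophoresis.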

[12] = target: X-box-binding protein 1 (Homo sapiens) (UniProt P17861); experiment: ATG_Xbp1_CIS: Attagene CIS-FACTORIAL HepG2 Assay for human X-box Binding Protein 1 (XBP1) (AID 2282972); settings: HepG2 XBP1 cis-element reporter, Attagene multiplex; actives raise or lower the signal
Sequence of X-box-binding protein 1 (Homo sapiens) (P17861 whole entry, looked up): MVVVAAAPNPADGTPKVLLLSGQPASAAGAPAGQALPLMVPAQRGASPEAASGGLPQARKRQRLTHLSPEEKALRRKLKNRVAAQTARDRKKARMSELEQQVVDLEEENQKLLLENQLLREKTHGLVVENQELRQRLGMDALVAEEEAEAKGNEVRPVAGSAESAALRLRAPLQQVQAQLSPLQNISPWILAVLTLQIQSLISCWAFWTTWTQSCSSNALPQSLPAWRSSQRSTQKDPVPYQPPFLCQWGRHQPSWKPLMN
In short: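 Multiplexed cis-reporter readout in transfected HepG2 liver cells. Exposure lasted 24 hours. Activity in either direction was fitted against DMSO as negative control and baseline.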

[13] = ATG_M_19_TRANS: Attagene TRANS-FACTORIAL HepG2 Assay for M19 Transcription Factor (Internal Marker) (AID 2282974; active means hit-call score of the fitted dose curve at least 0.9, where 1 is the maximum); settings: HepG2 Attagene TRANS-FACTORIAL M19 internal marker reporter
In short: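 24 h chemical exposure of transiently transfected HepG2 (MRTU library). RNA → oligo(dT) RT → PCR → 6-FAM labelling → HpaI cut → CE fluorescence. Positive-direction fit vs DMSO baseline; background internal-marker readout.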

[14] = target: Estrogen-related receptor gamma (Homo sapiens) (UniProt P62508); experiment: ATG_ERRg_TRANS: Attagene TRANS-FACTORIAL HepG2 Assay for human Estrogen-Related Receptor gamma (ERRg) (AID 2282977; active means hit-call score of the fitted dose curve at least 0.9, where 1 is the maximum;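 further: hits increase reporter signal over DMSO so potencies reflect activators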); settings: HepG2 Attagene TRANS reporter, ERRg transactivation
Sequence of Estrogen-related receptor gamma (Homo sapiens) (P62508 whole entry, looked up, the tested form may be a part): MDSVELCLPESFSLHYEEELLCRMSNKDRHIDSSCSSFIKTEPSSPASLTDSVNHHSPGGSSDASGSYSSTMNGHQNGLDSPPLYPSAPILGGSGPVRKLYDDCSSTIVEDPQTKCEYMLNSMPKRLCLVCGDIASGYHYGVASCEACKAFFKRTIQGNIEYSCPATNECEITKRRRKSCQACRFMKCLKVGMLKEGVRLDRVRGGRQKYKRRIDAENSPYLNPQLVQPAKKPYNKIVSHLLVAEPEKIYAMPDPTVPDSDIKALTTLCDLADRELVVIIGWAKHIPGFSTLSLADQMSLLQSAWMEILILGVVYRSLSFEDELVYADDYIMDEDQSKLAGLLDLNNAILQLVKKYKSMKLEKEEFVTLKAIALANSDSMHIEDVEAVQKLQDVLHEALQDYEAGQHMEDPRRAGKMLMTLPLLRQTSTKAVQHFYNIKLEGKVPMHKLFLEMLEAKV
In short: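 Exogenous NR-Gal4 chimera activity measured as reporter transcript induction after 24 h in transiently transfected HepG2 cells. RNA reverse-transcribed, PCR-amplified, 6-FAM-labelled and resolved by capillary electrophoresis; increase over DMSO baseline.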

[15] = target: Transcription factor Sp1 (Homo sapiens) (UniProt P08047); experiment: ATG_Sp1_CIS: Attagene CIS-FACTORIAL HepG2 Assay for human Specificity Protein 1 (Sp1) (AID 2282961); settings: HepG2 Sp1 cis-reporter transcription, actives raise or lower the signal
Sequence of Transcription factor Sp1 (Homo sapiens) (P08047 whole entry, looked up): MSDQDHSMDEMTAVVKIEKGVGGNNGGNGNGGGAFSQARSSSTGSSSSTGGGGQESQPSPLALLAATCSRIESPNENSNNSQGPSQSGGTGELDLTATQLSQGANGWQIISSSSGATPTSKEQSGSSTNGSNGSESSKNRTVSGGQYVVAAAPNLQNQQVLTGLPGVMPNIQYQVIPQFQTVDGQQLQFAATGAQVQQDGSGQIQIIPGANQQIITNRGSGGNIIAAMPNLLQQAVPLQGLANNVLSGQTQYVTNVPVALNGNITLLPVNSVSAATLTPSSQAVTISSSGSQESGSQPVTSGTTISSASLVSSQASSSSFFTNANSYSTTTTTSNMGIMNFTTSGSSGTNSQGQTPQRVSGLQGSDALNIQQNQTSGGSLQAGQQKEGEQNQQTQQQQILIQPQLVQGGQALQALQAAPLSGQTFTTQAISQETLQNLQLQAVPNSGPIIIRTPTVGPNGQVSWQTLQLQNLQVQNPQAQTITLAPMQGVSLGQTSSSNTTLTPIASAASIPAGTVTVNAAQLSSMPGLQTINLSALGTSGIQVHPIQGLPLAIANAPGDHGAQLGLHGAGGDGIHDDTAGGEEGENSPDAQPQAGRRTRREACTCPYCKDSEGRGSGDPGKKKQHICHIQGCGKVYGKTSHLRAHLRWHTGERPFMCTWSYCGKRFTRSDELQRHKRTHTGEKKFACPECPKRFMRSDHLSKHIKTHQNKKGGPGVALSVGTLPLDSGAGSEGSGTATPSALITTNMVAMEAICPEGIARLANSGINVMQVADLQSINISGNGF
In short: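 Read-out: fluorescence of 6-FAM-labeled, HpaI-digested RT-PCR products separated by capillary electrophoresis. HepG2 cells carried transfected cis-element reporter units and were exposed to chemicals for 24 h; gain or loss of signal fitted relative to DMSO.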

[16] = target: Nuclear receptor subfamily 1 group I member 3 (Homo sapiens) (UniProt Q14994); experiment: ATG_CAR_TRANS: Attagene TRANS-FACTORIAL HepG2 Assay for human Constitutive Androstane Receptor (CAR) (AID 2282969; active means hit-call score of the fitted dose curve at least 0.9, where 1 is the maximum;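 further: activators raise reporter mRNA above DMSO so AC50 marks induction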); settings: HepG2 Attagene TRANS-FACTORIAL CAR reporter
Sequence of Nuclear receptor subfamily 1 group I member 3 (Homo sapiens) (Q14994 whole entry, looked up, the tested form may be a part): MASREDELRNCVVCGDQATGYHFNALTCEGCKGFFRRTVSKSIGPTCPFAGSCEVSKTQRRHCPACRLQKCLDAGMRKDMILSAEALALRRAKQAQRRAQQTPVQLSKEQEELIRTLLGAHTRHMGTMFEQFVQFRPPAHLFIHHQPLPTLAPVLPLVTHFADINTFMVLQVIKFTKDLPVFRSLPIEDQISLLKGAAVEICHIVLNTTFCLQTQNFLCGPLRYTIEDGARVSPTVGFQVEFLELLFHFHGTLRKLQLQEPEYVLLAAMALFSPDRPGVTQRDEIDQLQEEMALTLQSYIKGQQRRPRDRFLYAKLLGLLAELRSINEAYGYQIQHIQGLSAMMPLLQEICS
In short: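 Transiently transfected HepG2, multiplex TRANS reporters (CAR-Gal4 chimera driving GAL4-UAS reporter). 24 h dosing. Readout: reporter transcript by RT-PCR + capillary electrophoresis, fluorescence intensity; positive direction vs DMSO.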

[17] = target: Steroid hormone receptor ERR1 (Homo sapiens) (UniProt P11474); experiment: ATG_ERRa_TRANS: Attagene TRANS-FACTORIAL HepG2 Assay for human Estrogen-Related Receptor alpha (ERRa) (AID 2282971; active means hit-call score of the fitted dose curve at least 0.9, where 1 is the maximum); settings: HepG2 Attagene TRANS reporter, ERRa transactivation
Sequence of Steroid hormone receptor ERR1 (Homo sapiens) (P11474 whole entry, looked up, the tested form may be a part): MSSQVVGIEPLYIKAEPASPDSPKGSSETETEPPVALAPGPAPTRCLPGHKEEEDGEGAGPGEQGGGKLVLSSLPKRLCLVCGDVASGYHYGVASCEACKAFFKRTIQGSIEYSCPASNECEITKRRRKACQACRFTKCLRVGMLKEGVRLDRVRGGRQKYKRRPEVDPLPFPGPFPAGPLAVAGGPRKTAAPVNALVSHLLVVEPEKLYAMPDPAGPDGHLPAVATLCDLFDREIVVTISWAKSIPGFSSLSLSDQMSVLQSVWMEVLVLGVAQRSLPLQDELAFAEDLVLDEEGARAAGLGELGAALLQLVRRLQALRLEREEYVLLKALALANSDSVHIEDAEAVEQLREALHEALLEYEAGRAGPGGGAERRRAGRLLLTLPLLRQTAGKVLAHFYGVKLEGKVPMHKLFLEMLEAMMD
In short: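 Signal gain relative to DMSO for an ERRa-Gal4 chimeric receptor, read as reporter mRNA by RT-PCR/capillary electrophoresis. Human HepG2 liver cells, transient multiplex reporter transfection, 24 h chemical exposure.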

[18] = ATG_GAL4_TRANS: Attagene TRANS-FACTORIAL HepG2 Assay for GAL4 (Internal Marker) (AID 2282976; active means hit-call score of the fitted dose curve at least 0.9, where 1 is the maximum); settings: HepG2 Attagene TRANS GAL4 internal marker reporter
In short: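 Liver HepG2 line bearing multiplexed GAL4-UAS reporter constructs; 24 h chemical treatment. Transcripts were quantified as fluorescent fragments on capillary electrophoresis after RT-PCR and HpaI cut, with activity fitted upward from DMSO.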

[19] = target: Estrogen receptor (Homo sapiens) (UniProt P03372); experiment: ATG_ERa_TRANS: Attagene TRANS-FACTORIAL HepG2 Assay for human Estrogen Receptor alpha (ERa) (AID 2282970; active means hit-call score of the fitted dose curve at least 0.9, where 1 is the maximum); settings: HepG2 Attagene TRANS ERa GAL4 reporter, mRNA
Sequence of Estrogen receptor (Homo sapiens) (P03372 whole entry, looked up, the tested form may be a part): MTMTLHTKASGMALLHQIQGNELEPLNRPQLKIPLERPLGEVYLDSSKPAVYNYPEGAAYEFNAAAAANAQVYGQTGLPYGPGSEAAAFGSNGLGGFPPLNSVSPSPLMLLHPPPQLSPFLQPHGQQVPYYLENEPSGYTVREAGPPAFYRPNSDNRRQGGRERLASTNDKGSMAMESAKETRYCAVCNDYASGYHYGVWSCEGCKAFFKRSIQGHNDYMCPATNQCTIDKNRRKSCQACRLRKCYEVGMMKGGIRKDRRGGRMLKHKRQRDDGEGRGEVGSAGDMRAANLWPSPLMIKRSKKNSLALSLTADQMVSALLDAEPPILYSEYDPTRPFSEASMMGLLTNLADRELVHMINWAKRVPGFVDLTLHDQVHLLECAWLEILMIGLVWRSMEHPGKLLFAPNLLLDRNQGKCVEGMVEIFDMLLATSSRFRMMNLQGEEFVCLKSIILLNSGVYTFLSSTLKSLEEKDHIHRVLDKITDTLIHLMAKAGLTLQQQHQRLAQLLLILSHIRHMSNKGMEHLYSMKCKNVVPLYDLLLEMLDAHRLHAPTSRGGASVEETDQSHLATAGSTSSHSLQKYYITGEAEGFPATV
In short: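 Signal derives from fluorescence of labelled reporter PCR fragments separated by capillary electrophoresis. HepG2 cells transiently carrying multiple GAL4-UAS reporter units were treated 24 hours, and induction above DMSO baseline was fitted as activity.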

Measured: AC50

O=C1c2ccccc2C(=O)c2c(O)ccc(O)c21
active: [2] 7.05 µM
not listed: [15] | [16] | [17] | [18] | [19]
inactive: all other assays above

COc1ccccc1N=Nc1c(S(=O)(=O)O)cc2cc(S(=O)(=O)O)cc(NC(C)=O)c2c1O
active: [2] 25.7 µM
not listed: [7] | [14] | [19]
inactive: all other assays above

CCN(CCN)c1cccc(C)c1
active: [2] 36.2 µM | [11] 72.4 µM
not listed: [4] | [13] | [17] | [18]
inactive: all other assays above

CCO/C=C1\N=C(c2ccccc2)OC1=O
active: [2] 63.8 µM
inactive: [1] | [3] | [4] | [5] | [6] | [7] | [8] | [10] | [12] | [13]

CCCCOC(=O)CCCCCCCC(=O)OCCCC
active: [8] 128 µM
not listed: [7] | [13] | [16] | [19]
inactive: all other assays above

OCCOCCN1CCN(C2=Nc3ccccc3Sc3ccccc32)CC1
active: [2] 7.41 µM | [11] 19.5 µM
not listed: [4] | [12] | [13] | [14] | [16] | [17] | [19]
inactive: all other assays above

CCCCCc1ccco1
active: [1] 111 µM | [2] 4.15 µM | [8] 70 µM
not listed: [4] | [14] | [17] | [18] | [19]
inactive: all other assays above

CC(C)CCOC(=O)c1ccccc1
not listed: [4] | [14] | [16] | [17] | [19]
inactive: all other assays above

COc1ccccc1[N+](=O)[O-]
active: [2] 71.7 µM
not listed: [4] | [13] | [18] | [19]
inactive: all other assays above

C1=CC2C3C=CC(C3)C2C1 (stereo unspecified)
active: [2] 36.3 µM
not listed: [5] | [7] | [14] | [16] | [19]
inactive: all other assays above

O=C(O)COCC(=O)O
not listed: [5] | [9] | [13] | [14] | [15] | [17] | [19]
inactive: all other assays above

O=C(Nc1ccc2c(O)c(N=Nc3ccc(N=Nc4ccc(S(=O)(=O)O)cc4)cc3)c(S(=O)(=O)O)cc2c1)c1ccccc1
not listed: [7] | [13] | [14] | [17]
inactive: all other assays above

CCCC(=O)C(CC)Sc1ccoc1C (stereo unspecified)
active: [2] 5.68 µM | [11] 26.7 µM | [19] 16 µM | [12] 25.8 µM
not listed: [7] | [13] | [14] | [17] | [18]
inactive: all other assays above

CCCCOCC
not listed: [5] | [15] | [16] | [17] | [19]
inactive: all other assays above

CC(C)OCCO
not listed: [8] | [12] | [13] | [14] | [15] | [17] | [18] | [19]
inactive: all other assays above

O=CCc1ccccc1
active: [2] 9.42 µM
not listed: [7] | [13] | [14] | [17] | [18] | [19]
inactive: all other assays above

COS(=O)(=O)O
not listed: [14] | [15] | [16] | [17] | [19]
inactive: all other assays above

CCCCC(CC)COC(=O)c1ccc(O)cc1 (stereo unspecified)
active: [2] 11.1 µM
inactive: [1] | [3] | [4] | [5] | [6] | [7] | [8] | [9] | [11] | [18]

CCOC(=O)CN
not listed: [3] | [10] | [13] | [14] | [16] | [17] | [19]
inactive: all other assays above
